Experimental data: PubChem BioAssay (NCATS)
Results filed as inconclusive are left out. Calls of active or inactive are those of the source. Unless noted, calls come from the whole dose curve; as a rule, active = well fitted curve in the direction sought with a large enough effect in the repeat runs; inconclusive = weak or mixed curves; inactive = no such curve, though single readings can be large; an effect the other way counts as inactive or inconclusive. Numbered stars: 1 amine (or outer) side, 2 acyl side, 3 side chain; on linkers, the order of the positions; unused ones are H or OH. Bridge positions count the residues as written; N and C are the ends. Square brackets hold non-standard residues; d marks the D form. Peptide text beside a SMILES is read from it. I, II: the chains in the order shown. Actinocin(9to1) = Cc1c2oc3c(C)ccc(C(=O)[*:1])c3nc-2c(C(=O)[*:2])c(N)c1=O; NMeV = CN[C@H](C(=O)O)C(C)C; Sar = CNCC(=O)O

System: not listed separately
Assay: A High-Content qHTS Against Drug Library for the Identification of Small Molecules that Inhibit DYT1 Early Onset Primary Dystonia-Associated Cell Pathology (AID 1645839; calls by dose curve)
Conditions: HEK293 Flp-In EGFP-delE TorsinA, punctate imaging, 48 h; series mostly up to 46.1 µM; % pathology change, negative = correction: at the top concentration
Summary of the method: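 High-content imaging quantified EGFP-TorsinA mislocalization in HEK293-derived cells inducibly expressing DYT1 mutant torsinA, after 48 h exposure to compound given together with tetracycline induction. Cell count served as a toxicity channel alongside %pathology.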

SMILES | % pathology change, negative = correction
C[C@H](O)C(=O)Nc1c(I)c(C(=O)NC(CO)CO)c(I)c(C(=O)NC(CO)CO)c1I | 10.4% (inactive)
COc1cc(OC)cc(OC)c1 | 3.65% (inactive)
CN(C)C(=S)SC(=S)N(C)C | -21% (inactive)
O=C1[C@H]2CCCC[C@H]2C(=O)N1CCCCN1CCN(c2nsc3ccccc23)CC1 | -5.45% (inactive)
O=C(N/N=C/c1ccccc1O)c1ccncc1 | -49.9% (inactive)
CCN(CC)C(=O)N1CCN(C)CC1 | 18.4% (inactive)
CCCCS(=O)(=O)N[C@@H](Cc1ccc(OCCCCC2CCNCC2)cc1)C(=O)O | -5.23% (inactive)
CCOC(=O)c1cccc(N)c1 | 17.4% (inactive)
OC[C@H]1O[C@H](O[C@]2(CCl)O[C@H](CCl)[C@@H](O)[C@@H]2O)[C@H](O)[C@@H](O)[C@H]1Cl | -2.86% (inactive)
CNC(=O)CN(CCN(CCN(CC(=O)[O-])CC(=O)NC)CC(=O)[O-])CC(=O)[O-].O.[Gd+3] | -13.6% (inactive)
Cc1cccn2c(=O)c(-c3nnn[nH]3)cnc12 | -1.54% [at 19.1 µM] (inactive)

Biological target: Cytochrome P450 2D6 (Homo sapiens) (UniProt P10635)
Sequence (P10635 whole entry, looked up): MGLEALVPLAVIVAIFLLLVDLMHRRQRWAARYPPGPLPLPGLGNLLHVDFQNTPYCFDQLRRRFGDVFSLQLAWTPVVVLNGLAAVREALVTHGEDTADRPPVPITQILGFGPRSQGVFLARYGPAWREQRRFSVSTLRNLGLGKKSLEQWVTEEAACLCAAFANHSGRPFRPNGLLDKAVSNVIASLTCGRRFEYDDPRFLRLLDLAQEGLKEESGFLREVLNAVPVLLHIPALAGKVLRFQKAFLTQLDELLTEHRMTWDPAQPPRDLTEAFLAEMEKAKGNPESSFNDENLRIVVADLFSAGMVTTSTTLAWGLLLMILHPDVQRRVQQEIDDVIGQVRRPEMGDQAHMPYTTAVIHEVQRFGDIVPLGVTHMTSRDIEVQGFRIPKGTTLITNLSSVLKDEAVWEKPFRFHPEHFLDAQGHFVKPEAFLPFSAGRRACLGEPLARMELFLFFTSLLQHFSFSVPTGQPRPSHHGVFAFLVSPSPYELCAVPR
Assay: Cytochrome P450 family 2 subfamily D member 6 (CYP2D6) small molecule antagonists: luciferase biochemical (cell-free) qHTS assay (AID 1645840); note: nearly all actives have a fitted effect of over 55% in size; note: potency is the fitted concentration of half-maximal effect; for activity change, negative = inhibition: % is set by controls: 0 for no effect and ±100 for the full control effect
Conditions: P450-Glo CYP2D6 enzyme, luciferin luminescence, 1 h; series mostly up to 57.4 µM; activity change, negative = inhibition: at the top concentration
Summary of the method: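 P450-Glo CYP2D6 system: proluciferin substrate converted by enzyme to luciferin, read by luminescence proportional to activity. Enzyme-substrate mix with compound 10 min at room temperature, then NADPH regeneration 1 h before detection reagent.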

SMILES | activity change, negative = inhibition | Potency
OCc1ccccc1O | 2.39% (inactive) | –
CN(C)CCOc1ccccc1Cc1ccccc1 | – | 1.95 µM (active)
COc1cc(OC)cc(OC)c1 | 2.38% (inactive) | –
CN(C)C(=S)SC(=S)N(C)C | 8.96% (inactive) | –
CCCCOc1cc(C(=O)NCCN(CC)CC)c2ccccc2n1 | – | 8.71 µM (active)
COc1cccc(OC)c1C(=O)N[C@@H]1C(=O)N2[C@@H]1SC(C)(C)[C@@H]2C(=O)O | 6.26% (inactive) | –
O=C1[C@H]2CCCC[C@H]2C(=O)N1CCCCN1CCN(c2nsc3ccccc23)CC1 | – | 12.3 µM (active)
COc1cc(C(=S)N2CCOCC2)cc(OC)c1OC | -1.14% (inactive) | –
CCN(CCCc1ccccc1)CCCc1ccccc1 | – | 1.23 µM (active)
COc1cc(/C=C/C(=O)O[C@H]2CC[C@]34C[C@]35CC[C@]3(C)[C@@H]([C@H](C)CCC=C(C)C)CC[C@@]3(C)[C@@H]5CC[C@H]4C2(C)C)ccc1O | 8.88% (inactive) | –
CCN(CC)C(=O)/C(C#N)=C/c1cc(O)c(O)c([N+](=O)[O-])c1 | 1.48% (inactive) | –
Cc1c2oc3c(C)ccc(C(=O)N[C@@H]4C(=O)N[C@H](C(C)C)C(=O)N5CCC[C@H]5C(=O)N(C)CC(=O)N(C)[C@@H](C(C)C)C(=O)O[C@@H]4C)c3nc-2c(C(=O)N[C@@H]2C(=O)N[C@H](C(C)C)C(=O)N3CCC[C@H]3C(=O)N(C)CC(=O)N(C)[C@@H](C(C)C)C(=O)O[C@@H]2C)c(N)c1=O (I: T[dV]P[Sar][NMeV] / II: T[dV]P[Sar][NMeV]; ester I:1-I:C, II:1-II:C; linker I:N-II:N via Actinocin(9to1)) | -14.9% (inactive) | –
O=C(COc1ccc(Cl)cc1)N1CCN(Cc2ccc3c(c2)OCO3)CC1 | – | 0.436 µM (active)
NCCc1ccn[nH]1 | 8.55% (inactive) | –
CCCCOc1ccc(OCCCN2CCOCC2)cc1 | – | 13.8 µM (active)
CN1CCC(=C2c3ccccc3Sc3ccccc32)CC1 | – | 1.38 µM (active)
C=C1C(=C/C=C2\CCC[C@]3(C)[C@@H]([C@H](C)/C=C/[C@@H](O)C4CC4)CC[C@@H]23)C[C@@H](O)C[C@@H]1O | – | 24.5 µM (active)
CCCCS(=O)(=O)N[C@@H](Cc1ccc(OCCCCC2CCNCC2)cc1)C(=O)O | 3.86% (inactive) | –
COC(=O)CCc1ccc(OCC(O)CNC(C)C)cc1 (stereo not given) | -19.2% (inactive) | –
CCOC(=O)c1cccc(N)c1 | 1.94% (inactive) | –
OC[C@H]1O[C@H](O[C@]2(CCl)O[C@H](CCl)[C@@H](O)[C@@H]2O)[C@H](O)[C@@H](O)[C@H]1Cl | -23.2% (inactive) | –
CC1(C)O[C@@H]2C[C@H]3[C@@H]4CCC5=CC(=O)CC[C@]5(C)[C@@]4(F)[C@@H](O)C[C@]3(C)[C@]2(C(=O)CCl)O1 | -8.87% (inactive) | –
CNC(=O)CN(CCN(CCN(CC(=O)[O-])CC(=O)NC)CC(=O)[O-])CC(=O)[O-].O.[Gd+3] | 11.8% (inactive) | –
Cc1ccnc(NS(=O)(=O)c2ccc(N)cc2)n1 | 3.73% (inactive) | –
C#C[C@]1(O)CC[C@H]2[C@@H]3CCc4cc(OC5CCCC5)ccc4[C@H]3CC[C@@]21C | -26.6% (inactive) | –

Biological target: Cytochrome P450 2C9 (Homo sapiens) (UniProt P11712)
Sequence (P11712 whole entry, looked up): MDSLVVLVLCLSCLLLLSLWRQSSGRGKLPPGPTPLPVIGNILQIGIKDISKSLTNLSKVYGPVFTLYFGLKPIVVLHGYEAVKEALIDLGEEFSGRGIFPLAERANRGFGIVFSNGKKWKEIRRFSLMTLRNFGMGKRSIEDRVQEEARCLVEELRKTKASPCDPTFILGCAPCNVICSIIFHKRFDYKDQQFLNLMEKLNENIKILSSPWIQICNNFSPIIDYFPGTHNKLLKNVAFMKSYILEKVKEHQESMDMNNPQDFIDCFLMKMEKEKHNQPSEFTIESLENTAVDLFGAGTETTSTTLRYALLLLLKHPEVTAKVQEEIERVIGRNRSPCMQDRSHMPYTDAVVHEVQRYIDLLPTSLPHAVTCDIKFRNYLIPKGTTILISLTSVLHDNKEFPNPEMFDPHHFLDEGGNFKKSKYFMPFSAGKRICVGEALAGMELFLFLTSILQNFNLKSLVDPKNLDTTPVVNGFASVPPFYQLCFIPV
Assay: Cytochrome P450 family 2 subfamily C member 9 (CYP2C9) small molecule antagonists: luciferase biochemical (cell-free) qHTS assay (AID 1645842); note: nearly all actives have a fitted effect of over 55% in size; note: potency is the fitted concentration of half-maximal effect; for activity change, negative = inhibition: % is set by controls: 0 for no effect and ±100 for the full control effect
Conditions: P450-Glo CYP2C9 enzyme assay, luciferin luminescence; series mostly up to 57.4 µM; activity change, negative = inhibition: at the top concentration
Summary of the method: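 P450-Glo CYP2C9 system: proluciferin substrate with enzyme in mix containing 0.4% BSA, 10 min at room temperature, then NADPH regeneration solution added and incubated 1 h at 37C. Detection reagent stopped reaction; luminescence read after 20 min as RLU.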

SMILES | activity change, negative = inhibition | Potency
OCc1ccccc1O | 4.88% (inactive) | –
CN(C)CCOc1ccccc1Cc1ccccc1 | 0.881% (inactive) | –
C[C@H](O)C(=O)Nc1c(I)c(C(=O)NC(CO)CO)c(I)c(C(=O)NC(CO)CO)c1I | -2.28% (inactive) | –
COc1cc(OC)cc(OC)c1 | 7.14% (inactive) | –
CCCCOc1cc(C(=O)NCCN(CC)CC)c2ccccc2n1 | -6.26% (inactive) | –
COc1cccc(OC)c1C(=O)N[C@@H]1C(=O)N2[C@@H]1SC(C)(C)[C@@H]2C(=O)O | 14% (inactive) | –
O=C1[C@H]2CCCC[C@H]2C(=O)N1CCCCN1CCN(c2nsc3ccccc23)CC1 | 31.9% (inactive) | –
COc1cc(C(=S)N2CCOCC2)cc(OC)c1OC | 7.51% (inactive) | –
O=C(N/N=C/c1ccccc1O)c1ccncc1 | – | 4.36 µM (active)
CCN(CC)C(=O)N1CCN(C)CC1 | 10.2% (inactive) | –
CCN(CCCc1ccccc1)CCCc1ccccc1 | 1.28% (inactive) | –
COc1cc(N)c(Cl)cc1C(=O)NC1CCN(CCCOc2ccc(F)cc2)CC1OC (stereo not given) | 1.67% (inactive) | –
COc1cc(/C=C/C(=O)O[C@H]2CC[C@]34C[C@]35CC[C@]3(C)[C@@H]([C@H](C)CCC=C(C)C)CC[C@@]3(C)[C@@H]5CC[C@H]4C2(C)C)ccc1O | 13.5% (inactive) | –
CCN(CC)C(=O)/C(C#N)=C/c1cc(O)c(O)c([N+](=O)[O-])c1 | – | 0.0436 µM (active)
Cc1c2oc3c(C)ccc(C(=O)N[C@@H]4C(=O)N[C@H](C(C)C)C(=O)N5CCC[C@H]5C(=O)N(C)CC(=O)N(C)[C@@H](C(C)C)C(=O)O[C@@H]4C)c3nc-2c(C(=O)N[C@@H]2C(=O)N[C@H](C(C)C)C(=O)N3CCC[C@H]3C(=O)N(C)CC(=O)N(C)[C@@H](C(C)C)C(=O)O[C@@H]2C)c(N)c1=O (I: T[dV]P[Sar][NMeV] / II: T[dV]P[Sar][NMeV]; ester I:1-I:C, II:1-II:C; linker I:N-II:N via Actinocin(9to1)) | 6.69% (inactive) | –
O=C(COc1ccc(Cl)cc1)N1CCN(Cc2ccc3c(c2)OCO3)CC1 | – | 12.3 µM (active)
NC(=O)C(=O)N/N=C/c1ccc([N+](=O)[O-])o1 | -6.27% (inactive) | –

SMILES | activity change, negative = inhibition | Potency
NCCc1ccn[nH]1 | 8.73% (inactive) | –
CCCCOc1ccc(OCCCN2CCOCC2)cc1 | -17.7% (inactive) | –
CN1CCC(=C2c3ccccc3Sc3ccccc32)CC1 | 5.74% (inactive) | –
CCCCS(=O)(=O)N[C@@H](Cc1ccc(OCCCCC2CCNCC2)cc1)C(=O)O | 0.28% (inactive) | –
CNCC[C@@H](Oc1ccccc1C)c1ccccc1 | 0.535% (inactive) | –
COC(=O)CCc1ccc(OCC(O)CNC(C)C)cc1 (stereo not given) | 5.38% (inactive) | –
CC(=O)[C@H]1CC[C@H]2[C@@H]3C[C@H](C)C4=CC(=O)CC[C@]4(C)[C@H]3[C@@H](O)C[C@]12C | – | 0.86 µM (active)
CC[N+](CC)(CCNC(=O)C(=O)NCC[N+](CC)(CC)Cc1ccccc1Cl)Cc1ccccc1Cl | -3.92% (inactive) | –
CCOC(=O)c1cccc(N)c1 | 13.7% (inactive) | –
OC[C@H]1O[C@H](O[C@]2(CCl)O[C@H](CCl)[C@@H](O)[C@@H]2O)[C@H](O)[C@@H](O)[C@H]1Cl | -3.76% (inactive) | –
NC[C@H]1O[C@H](O[C@H]2[C@H](O)[C@@H](O[C@H]3O[C@H](CO)[C@@H](O)[C@H](N)[C@H]3O)[C@H](N)C[C@@H]2N)[C@H](N)[C@@H](O)[C@@H]1O | 19.4% [at 23.9 µM] (inactive) | –
CC1(C)O[C@@H]2C[C@H]3[C@@H]4CCC5=CC(=O)CC[C@]5(C)[C@@]4(F)[C@@H](O)C[C@]3(C)[C@]2(C(=O)CCl)O1 | – | 8.71 µM (active)
CNC(=O)CN(CCN(CCN(CC(=O)[O-])CC(=O)NC)CC(=O)[O-])CC(=O)[O-].O.[Gd+3] | 6.51% (inactive) | –
Cc1ccnc(NS(=O)(=O)c2ccc(N)cc2)n1 | 16.6% (inactive) | –
C#C[C@]1(O)CC[C@H]2[C@@H]3CCc4cc(OC5CCCC5)ccc4[C@H]3CC[C@@]21C | – | 8.71 µM (active)
CCN(CC)CCNC(=O)COc1ccc(Cl)cc1 | 10.9% (inactive) | –
Cc1cccn2c(=O)c(-c3nnn[nH]3)cnc12 | 7.16% [at 23.9 µM] (inactive) | –
